Reference: article PMC7862700, “An all-to-all approach to the identification of sequence-specific readers for epigenetic DNA modifications on cytosine”

Columns and labels:
Test in all cases: DAPPL (digital affinity profiling via proximity ligation, sequencing); 10 mM Tris-HCl pH 7.5, 50 mM NaCl, 1 mM DTT, 4% glycerol, room temperature, 30 min; GST-TFs on glutathione beads, 16-mer random dsDNA library, 0.1% formaldehyde crosslink after washing; high values mean tight binding
Conditions in all cases: protein: recombinant; tags: N-terminal GST; dsDNA, one strand shown
[1] = target: T1, FLI1 (Homo sapiens, UniProt Q01543 1-452)
T1 sequence: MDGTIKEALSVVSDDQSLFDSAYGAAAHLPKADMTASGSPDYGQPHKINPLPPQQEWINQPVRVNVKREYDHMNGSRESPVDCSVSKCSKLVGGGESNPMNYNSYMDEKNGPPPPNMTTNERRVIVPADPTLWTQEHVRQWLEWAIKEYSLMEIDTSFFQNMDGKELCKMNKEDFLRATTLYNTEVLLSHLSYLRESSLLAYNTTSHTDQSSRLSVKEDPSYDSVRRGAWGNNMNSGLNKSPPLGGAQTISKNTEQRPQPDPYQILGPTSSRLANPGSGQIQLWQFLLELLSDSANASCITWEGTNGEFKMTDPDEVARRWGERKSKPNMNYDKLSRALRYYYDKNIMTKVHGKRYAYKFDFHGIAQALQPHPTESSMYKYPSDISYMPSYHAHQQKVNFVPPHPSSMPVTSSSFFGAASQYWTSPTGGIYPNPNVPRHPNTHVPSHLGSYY
Outline: (§1)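 GST fusions of human transcription factors were expressed in yeast and captured with glutathione beads. Once given DNA barcodes and pooled alongside a tag-only sample, they were incubated for 30 min at room temperature with 200 nmole of a random double-stranded 16-mer DNA library in Tris/NaCl/DTT/glycerol buffer, then washed, crosslinked (0.1% formaldehyde), proximity-ligated, PCR-amplified and sequenced on an Illumina NextSeq500. The binding signal of each hexamer is its read frequency for a factor divided by its frequency for the tag-only sample.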

[2] = target: T2, ELK1 (Homo sapiens, UniProt P19419 1-428)
T2 sequence: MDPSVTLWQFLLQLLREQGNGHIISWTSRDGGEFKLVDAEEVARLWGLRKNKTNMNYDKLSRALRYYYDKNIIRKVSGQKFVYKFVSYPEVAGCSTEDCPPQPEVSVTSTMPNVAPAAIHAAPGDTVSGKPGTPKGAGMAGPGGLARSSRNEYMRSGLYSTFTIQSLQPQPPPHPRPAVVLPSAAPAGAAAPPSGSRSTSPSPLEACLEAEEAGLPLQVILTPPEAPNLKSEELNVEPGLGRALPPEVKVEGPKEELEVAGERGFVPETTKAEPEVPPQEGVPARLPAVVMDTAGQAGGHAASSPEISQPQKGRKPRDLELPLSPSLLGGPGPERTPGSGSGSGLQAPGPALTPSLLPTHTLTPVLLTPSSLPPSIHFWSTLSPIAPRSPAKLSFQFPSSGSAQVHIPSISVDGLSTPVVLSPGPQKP
Outline: as §1

[3] = target: T3, GABPA (Homo sapiens, UniProt Q06546 1-454)
T3 sequence: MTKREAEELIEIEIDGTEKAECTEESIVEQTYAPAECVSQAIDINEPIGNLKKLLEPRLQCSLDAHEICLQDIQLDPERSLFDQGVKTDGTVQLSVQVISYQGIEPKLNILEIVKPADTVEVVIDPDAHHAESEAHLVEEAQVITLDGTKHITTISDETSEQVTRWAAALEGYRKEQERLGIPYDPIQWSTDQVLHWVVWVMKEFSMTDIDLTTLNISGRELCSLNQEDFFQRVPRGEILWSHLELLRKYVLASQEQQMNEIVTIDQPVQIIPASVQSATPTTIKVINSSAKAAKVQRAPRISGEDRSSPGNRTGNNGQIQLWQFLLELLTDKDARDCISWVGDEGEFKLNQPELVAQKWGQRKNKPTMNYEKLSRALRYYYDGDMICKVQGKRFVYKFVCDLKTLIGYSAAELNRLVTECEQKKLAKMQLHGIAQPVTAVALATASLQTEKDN
Outline: as §1

[4] = target: T4, ERG (Homo sapiens, UniProt P11308 1-479)
T4 sequence: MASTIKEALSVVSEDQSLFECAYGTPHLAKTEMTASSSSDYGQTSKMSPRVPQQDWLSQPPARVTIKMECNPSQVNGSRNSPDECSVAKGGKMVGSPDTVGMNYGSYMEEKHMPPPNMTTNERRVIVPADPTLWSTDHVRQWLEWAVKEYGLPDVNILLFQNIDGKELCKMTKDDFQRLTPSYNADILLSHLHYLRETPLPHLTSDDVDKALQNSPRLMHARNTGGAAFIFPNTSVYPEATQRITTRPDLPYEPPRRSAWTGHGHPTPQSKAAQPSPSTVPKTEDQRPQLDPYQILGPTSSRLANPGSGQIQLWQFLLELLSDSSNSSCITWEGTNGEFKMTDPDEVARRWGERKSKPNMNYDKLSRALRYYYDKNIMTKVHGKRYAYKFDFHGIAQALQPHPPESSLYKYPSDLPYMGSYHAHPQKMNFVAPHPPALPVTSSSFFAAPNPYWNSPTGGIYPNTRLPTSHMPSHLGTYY
Outline: as §1

[5] = target: ELF1 (Homo sapiens, UniProt P32519 1-619)
Outline: as §1

[6] = target: T5, EHF (Homo sapiens, UniProt Q9NZC4 1-300)
T5 sequence: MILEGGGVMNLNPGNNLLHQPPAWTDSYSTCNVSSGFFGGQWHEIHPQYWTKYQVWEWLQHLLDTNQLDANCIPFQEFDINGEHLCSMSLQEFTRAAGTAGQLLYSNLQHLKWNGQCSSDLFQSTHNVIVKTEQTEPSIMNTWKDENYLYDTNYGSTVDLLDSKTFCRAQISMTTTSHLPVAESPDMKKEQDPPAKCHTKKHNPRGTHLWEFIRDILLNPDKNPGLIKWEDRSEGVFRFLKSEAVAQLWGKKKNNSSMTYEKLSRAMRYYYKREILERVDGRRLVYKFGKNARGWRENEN
Outline: as §1

[7] = target: SPI1 (Homo sapiens, UniProt P17947 1-270)
Outline: as §1

[8] = target: SPIB (Homo sapiens, UniProt Q01892 1-262)
Outline: as §1

[9] = target: T6, ELK3 (Homo sapiens, UniProt P41970 1-407)
T6 sequence: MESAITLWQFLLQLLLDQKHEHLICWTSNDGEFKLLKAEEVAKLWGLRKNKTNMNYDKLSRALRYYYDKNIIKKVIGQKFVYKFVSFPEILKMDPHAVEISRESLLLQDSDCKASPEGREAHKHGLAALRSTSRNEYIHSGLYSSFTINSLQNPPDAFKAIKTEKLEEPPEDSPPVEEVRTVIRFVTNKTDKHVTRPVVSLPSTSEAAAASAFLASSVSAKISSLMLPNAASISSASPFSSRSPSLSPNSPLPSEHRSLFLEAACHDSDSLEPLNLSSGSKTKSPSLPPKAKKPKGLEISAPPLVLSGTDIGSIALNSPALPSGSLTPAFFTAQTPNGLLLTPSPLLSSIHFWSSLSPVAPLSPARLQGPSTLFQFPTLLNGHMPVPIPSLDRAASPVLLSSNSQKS
Outline: as §1

ELF1, sequence (P32519 whole entry): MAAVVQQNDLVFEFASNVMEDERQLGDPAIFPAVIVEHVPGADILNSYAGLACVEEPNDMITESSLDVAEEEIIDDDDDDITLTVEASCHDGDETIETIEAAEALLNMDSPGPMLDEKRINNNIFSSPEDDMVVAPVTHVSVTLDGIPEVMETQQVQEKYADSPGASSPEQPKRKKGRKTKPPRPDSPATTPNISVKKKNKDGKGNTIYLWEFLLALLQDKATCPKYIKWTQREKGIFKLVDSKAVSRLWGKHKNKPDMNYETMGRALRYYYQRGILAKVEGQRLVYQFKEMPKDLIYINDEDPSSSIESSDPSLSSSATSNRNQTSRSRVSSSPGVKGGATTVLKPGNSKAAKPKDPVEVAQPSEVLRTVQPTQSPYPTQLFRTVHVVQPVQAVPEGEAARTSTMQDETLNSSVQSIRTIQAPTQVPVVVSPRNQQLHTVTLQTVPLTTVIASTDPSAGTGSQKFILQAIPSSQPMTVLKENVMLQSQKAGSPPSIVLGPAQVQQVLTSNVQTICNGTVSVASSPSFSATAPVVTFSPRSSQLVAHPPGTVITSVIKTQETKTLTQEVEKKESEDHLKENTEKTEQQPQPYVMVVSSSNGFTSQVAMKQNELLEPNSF
SPIB, sequence (Q01892 whole entry): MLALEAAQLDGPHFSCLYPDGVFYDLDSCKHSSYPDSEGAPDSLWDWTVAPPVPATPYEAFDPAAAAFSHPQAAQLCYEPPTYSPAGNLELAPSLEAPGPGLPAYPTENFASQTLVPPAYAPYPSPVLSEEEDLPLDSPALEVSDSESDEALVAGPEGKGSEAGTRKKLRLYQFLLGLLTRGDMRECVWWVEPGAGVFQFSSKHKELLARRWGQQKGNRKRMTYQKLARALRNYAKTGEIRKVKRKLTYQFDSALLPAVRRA

Row | Sequence | binding signal [1] | binding signal [2] | binding signal [3] | binding signal [4] | binding signal [5] | binding signal [6] | binding signal [7] | binding signal [8] | binding signal [9]
1 | ATTCAA | 1.26 fold enrichment (6-mer frequency, TF over GST control) | 1.34 fold enrichment (6-mer frequency, TF over GST control) | 1.4 fold enrichment (6-mer frequency, TF over GST control) | 1.36 fold enrichment (6-mer frequency, TF over GST control) | 1.39 fold enrichment (6-mer frequency, TF over GST control) | 1.41 fold enrichment (6-mer frequency, TF over GST control) | 1.31 fold enrichment (6-mer frequency, TF over GST control) | 1.34 fold enrichment (6-mer frequency, TF over GST control) | 1.39 fold enrichment (6-mer frequency, TF over GST control)
2 | CCCATG | 1.06 fold enrichment (6-mer frequency, TF over GST control) | 1 fold enrichment (6-mer frequency, TF over GST control) | 1.22 fold enrichment (6-mer frequency, TF over GST control) | 1.19 fold enrichment (6-mer frequency, TF over GST control) | 1.15 fold enrichment (6-mer frequency, TF over GST control) | 1.11 fold enrichment (6-mer frequency, TF over GST control) | 1.14 fold enrichment (6-mer frequency, TF over GST control) | 1.15 fold enrichment (6-mer frequency, TF over GST control) | 1.13 fold enrichment (6-mer frequency, TF over GST control)
3 | TAAAGA | 1.11 fold enrichment (6-mer frequency, TF over GST control) | 1.04 fold enrichment (6-mer frequency, TF over GST control) | 1.14 fold enrichment (6-mer frequency, TF over GST control) | 1.14 fold enrichment (6-mer frequency, TF over GST control) | 1.14 fold enrichment (6-mer frequency, TF over GST control) | 1.07 fold enrichment (6-mer frequency, TF over GST control) | 1.12 fold enrichment (6-mer frequency, TF over GST control) | 1.11 fold enrichment (6-mer frequency, TF over GST control) | 1.07 fold enrichment (6-mer frequency, TF over GST control)
4 | ATCATA | 1.07 fold enrichment (6-mer frequency, TF over GST control) | 1.06 fold enrichment (6-mer frequency, TF over GST control) | 1.16 fold enrichment (6-mer frequency, TF over GST control) | 1.05 fold enrichment (6-mer frequency, TF over GST control) | 1.12 fold enrichment (6-mer frequency, TF over GST control) | 1.03 fold enrichment (6-mer frequency, TF over GST control) | 1.05 fold enrichment (6-mer frequency, TF over GST control) | 1.18 fold enrichment (6-mer frequency, TF over GST control) | 1.09 fold enrichment (6-mer frequency, TF over GST control)
5 | GAAACA | 1.38 fold enrichment (6-mer frequency, TF over GST control) | 1.4 fold enrichment (6-mer frequency, TF over GST control) | 1.22 fold enrichment (6-mer frequency, TF over GST control) | 1.32 fold enrichment (6-mer frequency, TF over GST control) | 1.35 fold enrichment (6-mer frequency, TF over GST control) | 1.45 fold enrichment (6-mer frequency, TF over GST control) | 1.3 fold enrichment (6-mer frequency, TF over GST control) | 1.36 fold enrichment (6-mer frequency, TF over GST control) | 1.38 fold enrichment (6-mer frequency, TF over GST control)
6 | TTAATC | 1.28 fold enrichment (6-mer frequency, TF over GST control) | 1.21 fold enrichment (6-mer frequency, TF over GST control) | 1.2 fold enrichment (6-mer frequency, TF over GST control) | 1.17 fold enrichment (6-mer frequency, TF over GST control) | 1.2 fold enrichment (6-mer frequency, TF over GST control) | 1.22 fold enrichment (6-mer frequency, TF over GST control) | 1.21 fold enrichment (6-mer frequency, TF over GST control) | 1.31 fold enrichment (6-mer frequency, TF over GST control) | 1.31 fold enrichment (6-mer frequency, TF over GST control)
7 | TCAAAT | 1.04 fold enrichment (6-mer frequency, TF over GST control) | 1.05 fold enrichment (6-mer frequency, TF over GST control) | 1.14 fold enrichment (6-mer frequency, TF over GST control) | 1.06 fold enrichment (6-mer frequency, TF over GST control) | 1.15 fold enrichment (6-mer frequency, TF over GST control) | 1.07 fold enrichment (6-mer frequency, TF over GST control) | 1.11 fold enrichment (6-mer frequency, TF over GST control) | 1.05 fold enrichment (6-mer frequency, TF over GST control) | 1.03 fold enrichment (6-mer frequency, TF over GST control)
8 | TACGTC | 1.19 fold enrichment (6-mer frequency, TF over GST control) | 1.16 fold enrichment (6-mer frequency, TF over GST control) | 1.13 fold enrichment (6-mer frequency, TF over GST control) | 1.16 fold enrichment (6-mer frequency, TF over GST control) | 1.13 fold enrichment (6-mer frequency, TF over GST control) | 1.25 fold enrichment (6-mer frequency, TF over GST control) | 1.12 fold enrichment (6-mer frequency, TF over GST control) | 1.31 fold enrichment (6-mer frequency, TF over GST control) | 1.21 fold enrichment (6-mer frequency, TF over GST control)
